According to ChEMBL document CHEMBL1157539, “Thousands of chemical starting points for antimalarial lead identification” (Nature, 2010):

Tested on: HepG2
Experiment: GSK_TCMDC: Percent inhibition of human HepG2 cell line. Test compounds present at 10uM.
Format: functional

Row | SMILES | Inhibition
1 | O=C(Nc1ccc(Cl)cc1)N[C@H]1CCN(CCCCCNC(=O)C2CC2c2ccc(Cl)c(Cl)c2)C1 (stereo not given in full) | 24%
2 | Nc1cccc(CNCc2cccc(-c3cccc(-c4nc5cc(F)ccc5[nH]4)c3)c2)c1.O=C(O)C(F)(F)F | 5%
3 | CNCc1ccc(CN(C)c2nc(N)c3cc(OC)c(OC)cc3n2)cc1.O=C(O)C(F)(F)F | 12%
4 | CCc1nc2c(N)nc(N)nc2nc1-c1ccc(OC)cc1 | 44%
5 | N#Cc1cccc(Nc2nccc(NCC(O)c3ccc(C(F)(F)F)cc3)n2)c1 (stereo not given) | 23%
6 | O=C(O)C(F)(F)F.O=S(=O)(NCCN1CCCC1)c1ccc(-c2cccc(CNC3Cc4ccccc4C3)c2)s1 | 57%
7 | COc1ccc(-c2ccc(NC(=O)c3ccc(Cl)cc3)cc2)cc1CN1CCCN(C)CC1.O=C(O)C(F)(F)F | 27%
8 | CC1CN(c2cc(=O)n(Cc3ccc(NC(=O)Nc4ccc(-c5ccccc5)cc4)cc3)cn2)CC(C)N1.O=C(O)C(F)(F)F (stereo not given) | 0%
9 | COc1ccc(CN2CCCN(Cc3cccc(NC(=O)c4ccc5ccccc5c4)c3)CC2)cc1.O=C(O)C(F)(F)F | 27%
10 | O=C(NCc1ccccc1)NC(CCCN1CCC(Oc2cccc(Cl)c2)CC1)c1ccc(Cl)c(Cl)c1 (stereo not given) | 15%
11 | CC(C)N1CCN(C(CN2CCN(CCCOc3cccc(F)c3)CC2)c2ccc(F)cc2)CC1.Cl (stereo not given) | 38%
12 | Cc1nc(N)nc(N)c1CCCOc1ccccc1Cl | 40%
13 | COc1cc2nc(Nc3ccc4c(c3)OCCO4)nc(N)c2cc1OC.Cl | 13%
14 | COc1cc2nccc(Nc3ccc(OCc4ccccc4)cc3)c2cc1OC | 35%
15 | Cc1cnc2cc3c(cc2c1N1CCN(C)CC1)NCC3 | 12%
16 | CC(=O)Nc1ccc(CN2CCc3ccc(NS(=O)(=O)c4cccc(OCc5ccc(Cl)cc5)c4)cc3CC2)s1 | 23%
17 | Cc1c(-c2cccc(C(C)(C)NC3CCN(Cc4ccccc4)CC3)c2)cnc(N)c1C.Cl | 14%
18 | CN(C)Cc1ccc(-c2ccc(NC(=O)c3ccc4c(=O)n(Cc5ccoc5)cnc4c3)cc2)cc1 | 32%
19 | O=C(Nc1ccc(Cl)cc1Cl)NC1CCN(CCCCCNC(=O)C2CC2c2ccc(Cl)c(Cl)c2)CC1 (stereo not given) | 67%
20 | Cl.N=C(N)NN=Cc1cc2ccccc2c2ccccc12 | 25%

Row | SMILES | Inhibition
21 | CCC(CN1C(=O)C(c2ccccc2)(c2ccccc2)N=C1N)c1ccccc1.O=CO (stereo not given) | 11%
22 | Fc1ccc2[nH]c(-c3cccc(-c4cccc(CNCCN5CCNCC5)c4)c3)nc2c1.O=C(O)C(F)(F)F | 18%
23 | CCCN(CC1CC1)c1ncc(-c2ccccc2CNCc2ccccc2O)cn1 | 4%
24 | O=C(O)C(F)(F)F.O=c1ccc2ccc(F)c3c2n1CC3CN1CCC(NCc2cccc(-c3ccccc3F)c2)CC1 (stereo not given) | 29%
25 | CS(=O)(=O)c1ccc2[nH]c(-c3cc(-c4cccc(F)c4)cnc3N)nc2c1.O=C(O)C(F)(F)F | 33%
26 | CCCN(Cc1nnc(-c2ccco2)o1)C(=O)C1CCCN(C(=O)c2ccc(Cl)cc2)C1 (stereo not given) | 0%
27 | CN1CCN(c2cc3c(cc2Cl)CCN3C(=O)Cc2ccc(Cl)c(NC(=O)Nc3cccc(C#N)c3)c2)CC1 | 0%
28 | CC(C)CNCc1ccc(-c2cccc(CN(CCN(C)C)C(=O)CCC3CCCC3)c2)cc1.O=C(O)C(F)(F)F | 56%
29 | COc1ccc2nccc([C@@H](O)CN3CCC(NC(=O)/C=C/c4cccc(NC(C)=O)c4)CC3)c2c1 | 5%
30 | CCn1c(-c2nonc2N)nc2c(Cl)ncc(O[C@H](CCN)c3ccccc3F)c21.Cl | 15%
31 | CCN(CC)CCCN1CCN(C(=O)c2cccc(-c3noc(C(F)(F)F)n3)c2)CC1 | 0%
32 | Cc1cccc(Nc2nccc(Nc3cccc(C(=O)NCCN4CCOCC4)c3)n2)c1 | 10%
33 | Cc1cc(O)c(CN(C)Cc2ccc3c(c2)OCO3)cc1C(C)C | 9%
34 | CCC(Cc1ccccc1)c1cc(O)c(Cc2ccc(-c3ccccc3)cc2)c(=O)o1 (stereo not given) | 3%
35 | Cl.Cn1c2ccccc2c2c3ccccc3c(CNC(CO)(CO)CO)cc21 | 67%
36 | CS(=O)(=O)CCNCc1ccc(-c2ccc3c(Nc4ccc(F)cc4Cl)ccnc3c2)o1 | 29%
37 | N=C(N)c1ccc(NC(=O)c2cc(Sc3ccc(O)c(C(=O)Nc4ccc(C(=N)N)cc4)c3)ccc2O)cc1 | 11%
38 | O=C(/C=C/c1ccc(Cl)c(Cl)c1)NCCCCCN1CCC(NC(=O)Nc2ccc(Cl)cc2Cl)CC1 | 96%
39 | Cc1nnsc1C(=O)Nc1ccc(-c2cccc(-c3nc4cccc(C)c4[nH]3)c2)cc1 | 23%
40 | CC(C)(C)C1CC(=O)CC2C(=O)N(C3CCCCC3)C(=O)C21 (stereo not given) | 0%
